# Experimental data as given in ChEMBL document CHEMBL3988442, “University of Dundee, Small-Polar-MMV Screening Library” (2021).
# Biological target: T1, Aspartate--tRNA(Asp/Asn) ligase (Mycobacterium tuberculosis (strain ATCC 25618 / H37Rv)) (UniProt P9WFW3)
# T1 sequence (whole entry): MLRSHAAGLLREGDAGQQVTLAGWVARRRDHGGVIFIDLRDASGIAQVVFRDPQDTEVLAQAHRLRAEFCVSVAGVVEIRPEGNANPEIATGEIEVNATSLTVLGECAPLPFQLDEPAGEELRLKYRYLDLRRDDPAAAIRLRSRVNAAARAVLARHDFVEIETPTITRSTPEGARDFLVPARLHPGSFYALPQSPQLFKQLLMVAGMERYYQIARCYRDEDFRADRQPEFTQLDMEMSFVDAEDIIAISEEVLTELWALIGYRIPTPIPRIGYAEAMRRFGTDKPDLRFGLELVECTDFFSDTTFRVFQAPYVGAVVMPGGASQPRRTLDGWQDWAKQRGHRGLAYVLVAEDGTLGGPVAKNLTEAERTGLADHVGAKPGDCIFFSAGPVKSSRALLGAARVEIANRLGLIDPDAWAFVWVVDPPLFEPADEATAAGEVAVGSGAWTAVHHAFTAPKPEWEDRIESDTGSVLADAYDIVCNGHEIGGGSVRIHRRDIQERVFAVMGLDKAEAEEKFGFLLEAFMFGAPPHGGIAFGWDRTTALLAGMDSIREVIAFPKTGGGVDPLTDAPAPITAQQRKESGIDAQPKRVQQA
# Assay: Assay for Asp RNA synthetase-1 from Mycobacterium tuberculosis
# Format: functional
# Set-up: scale not given: in the data most compounds retested in dose-response had high values
# Conditions: 30 µM
row,Structure (SMILES),Percent Effect [%]
1,CCc1ccc(NS(=O)(=O)CC2=NC(=O)n3cccc3C2=O)cc1,0.755
2,CN(C)C(=O)COCc1cncc2c1CCN(Cc1cnn(C)c1)C2,6.12
3,CCOc1cccc2c1OCC(C(=O)NS(=O)(=O)c1ccc(C)s1)=C2,4.55
4,CCc1n[nH]c(C2CN(Cc3nccn3CC)CCO2)n1 (stereo not given),1.7
5,Cc1cc(C)nc(NC(=O)C(C)Oc2ccc3c(c2)OCO3)n1 (stereo not given),12.6
6,Cc1cccc(CN2C(=O)CCC23CCN(Cc2cccn2C)CC3)n1,0.796
7,Cn1ccc(CN2CCC(CO)CC2)cc1=O,-0.422
8,Cc1ccc2nc(C3CCN(CCO)CC3)nn2c1,2.18
9,CC(C(=O)N1CCCC1)N1CCC(c2nccn2Cc2cscn2)CC1 (stereo not given),1.8
10,Cc1c(C(=O)NC(C)C(C)C)nnn1-c1cccc2c1CCN(C)C2 (stereo not given),2.19
11,Cc1cc(CN(C)C(=O)c2cc3c([nH]c2=O)CCCC3=O)no1,2.54
12,O=C(NCCCn1cncn1)NCC(c1ccccc1)N1CCCC1 (stereo not given),0.0576
13,CC(C)C(C(=O)N1CCN(c2ccncc2)CC1)n1cncn1 (stereo not given),7.82
14,Fc1ccc(-c2nnc(CN3CCOC(Cn4cncn4)C3)o2)cc1 (stereo not given),1.55
15,O=C(CCN1CCCN(c2nccs2)CC1)Nc1ccccc1,-1.81
16,COC(=O)c1cccn1C1CCN(Cc2ccccc2)CC1,0.995
17,Cc1ccc(-c2csc(N)c2C#N)cc1,-4.7
18,Cc1ccccc1[C@@H]1CN(C(=O)c2ccc3[nH]nnc3c2)C[C@H]1C(=O)O,2.17
19,OCCN1CCOC2(CCCN(c3cccc(F)c3)C2)C1 (stereo not given),-3.25
20,Cc1ccc(-c2cc(CNC(=O)N3CCOC(C)C3)on2)cc1 (stereo not given),0.699
